Only some compounds are listed: those with a hit (about 3.4% of all), similar ones and a draw of the others.
FBW7 act: activators of human E3 ligase FBW7; AlphaScreen FBW7–phospho-cyclin E peptide binding, activator screen; Q969H0; normalized activity (activation), % at 26.1 µM; 650,000 compounds, 0.13% hits; in the data active means normalized activity above about 1.9%;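 further: purified mutant Fbw7 with reduced substrate affinity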
Target sequence (Q969H0 whole entry, looked up): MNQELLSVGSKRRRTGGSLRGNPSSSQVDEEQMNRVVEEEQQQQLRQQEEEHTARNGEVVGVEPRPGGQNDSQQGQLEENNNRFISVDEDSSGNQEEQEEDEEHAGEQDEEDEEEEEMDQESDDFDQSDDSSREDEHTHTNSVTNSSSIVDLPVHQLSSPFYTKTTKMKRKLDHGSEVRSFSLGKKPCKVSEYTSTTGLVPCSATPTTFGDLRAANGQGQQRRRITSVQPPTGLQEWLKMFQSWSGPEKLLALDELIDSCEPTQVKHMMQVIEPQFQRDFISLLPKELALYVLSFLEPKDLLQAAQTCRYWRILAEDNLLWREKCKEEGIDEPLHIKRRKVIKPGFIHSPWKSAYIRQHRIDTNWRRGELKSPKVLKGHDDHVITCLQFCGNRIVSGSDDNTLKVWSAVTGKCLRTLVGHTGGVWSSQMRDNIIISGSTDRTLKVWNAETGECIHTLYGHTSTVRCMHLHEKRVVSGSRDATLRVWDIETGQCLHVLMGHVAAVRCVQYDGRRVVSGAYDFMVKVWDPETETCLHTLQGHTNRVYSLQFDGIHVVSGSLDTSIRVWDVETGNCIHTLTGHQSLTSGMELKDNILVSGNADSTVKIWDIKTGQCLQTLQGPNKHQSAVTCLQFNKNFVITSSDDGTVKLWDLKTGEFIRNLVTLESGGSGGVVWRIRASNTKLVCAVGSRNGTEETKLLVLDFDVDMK
TEAD-YAP inh: TEAD-YAP interaction inhibition | HEK-TIYL cells, TEAD-Gal4/YAP UAS-luciferase luminescence | inhibition, % at 9.12 µM | 640,000 compounds, 1.4% hits; in the data active means inhibition above about 32%;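 further: 0% = median of test compound wells and 100% = reference inhibitor wells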
GPR151 activ: activates the human receptor GPR151. Q8TDV0. PathHunter beta-arrestin GPR151 cells, luminescence. activation, % at 11.2 µM. 650,000 compounds, 1% hits; in the data active means activation above about 4.9%;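 further: 0% = median of compound wells and 100% = cells with positive control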
MITF primary: inhibitors of human MITF. O75030. AlphaScreen MITF homodimerization, bead proximity signal. inhibition, % at 2.6 µM. 650,000 compounds, 0.91% hits; in the data active means inhibition above about 50%;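 further: 0% = vehicle wells with protein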
GPR151 confirm: confirmation of human GPR151 activators; shares compounds with GPR151 activ; GPR151 PathHunter beta-arrestin cells, luminescence, 90 min; % of EA-reagent control over plate median; activation, % at 11.2 µM; 6,700 tested, under 10 active; AID 1508609;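 active means mean percent activation across replicates above the confirmation screen cutoff of 4.91%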
GPR119 ag: activates human GPR119 in a GPR151 counter-screen; AID 1508611; shares compounds with GPR151 activ; activation, % at 11.2 µM; 6,700 compounds, 0.3% hits; GPR119 PathHunter beta-arrestin cells, luminescence, 90 min; 0 = compound-well median, 100 = enzyme-acceptor control;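 active means mean percent activation in the counterscreen above 29.09%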;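 further: counterscreen on off-target GPR119 to flag nonselective hits from the GPR151 activator screen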
Active calls of the source: *.

What do the screens show for `O=S(=O)(/C=C/c1ccccc1)N1CCCC(N2CCN(c3ccccc3)CC2)C1` (centres undefined)?
FBW7 act: 0; TEAD-YAP inh: 20; GPR151 activ: 5.6*; MITF primary: 1; GPR151 confirm: 0; GPR119 ag: 6

What do the screens show for `COc1cccn2c(C(=O)N3CCC3)c(C(F)(F)F)nc12`?
FBW7 act: 0; TEAD-YAP inh: 17; GPR151 activ: 6.2*; MITF primary: 8; GPR151 confirm: 1; GPR119 ag: 13

How did Cc1cc(C(=O)Nc2sc3c(c2C#N)CCC(C)C3)cs1 (centres undefined) do in these assays?
FBW7 act: 0; TEAD-YAP inh: -65; GPR151 activ: 8.3*; MITF primary: -1; GPR151 confirm: 0; GPR119 ag: -11

What do the screens show for `Cc1nn(-c2ccccc2)c(Cl)c1C(=O)NCc1cccnc1`?
FBW7 act: 0; TEAD-YAP inh: -2; GPR151 activ: 0; MITF primary: 4

Results for Fc1ccc(-c2nc(-c3ccccc3)no2)cc1 ?
FBW7 act: 1; TEAD-YAP inh: -34; GPR151 activ: 0; MITF primary: 17

How did Cc1ccc(NC(=O)CCNS(=O)(=O)c2cc(Br)cnc2N)cc1 do in these assays?
FBW7 act: 0; TEAD-YAP inh: 7; GPR151 activ: 1; MITF primary: 6

How did O=C1CC(N2CCCC2)C(=O)N1c1ccc(Cl)cc1 (centres undefined) do in these assays?
FBW7 act: 0; TEAD-YAP inh: 1; GPR151 activ: 0; MITF primary: -2

How did O=C(COc1ccccc1[N+](=O)[O-])N/N=C/c1ccccc1Cl do in these assays?
FBW7 act: 0; TEAD-YAP inh: -35; GPR151 activ: 22*; MITF primary: -24; GPR151 confirm: 0; GPR119 ag: 2

How did O=C1CCc2cc(S(=O)(=O)NCCC(=O)NC3CCCCCCC3)ccc2N1 do in these assays?
FBW7 act: 0; TEAD-YAP inh: 12; GPR151 activ: 0; MITF primary: -9

How did COc1cccc(OCCOCC(O)CN2CCN(c3ccccc3)CC2)c1 (centres undefined) do in these assays?
FBW7 act: 0; TEAD-YAP inh: 1; GPR151 activ: -3; MITF primary: 15

How did CC(C)(C)OC(=O)N[C@H]1CCC[C@@H](NC(=O)c2cccc(-n3cc(NC(=O)Cc4ccccc4)cn3)c2)C1 do in these assays?
FBW7 act: 0; TEAD-YAP inh: -1; GPR151 activ: 5.4*; MITF primary: 1; GPR151 confirm: 0; GPR119 ag: -10

Results for Nc1ccc2oc(-c3ccc(Cl)c(Cl)c3)nc2c1 ?
FBW7 act: 0; TEAD-YAP inh: -3; GPR151 activ: -4; MITF primary: -8

Results for O=C(Nc1nc(CCC(=O)N2CCN(c3ccccc3F)CC2)cs1)NC1CCCCC1 ?
FBW7 act: 0; TEAD-YAP inh: 5; GPR151 activ: 3; MITF primary: 5

How did CCC(CO)Nc1ccc2ncc(-c3cccc(N(C)C)c3)n2n1 (centres undefined) do in these assays?
FBW7 act: 0; TEAD-YAP inh: 5; GPR151 activ: 6.4*; MITF primary: -18; GPR151 confirm: 0; GPR119 ag: -4

How did CCCCN(C)Cc1c(C(=O)N2CCN(C3CCCCC3)CC2)nc2ccccn12 do in these assays?
FBW7 act: 0; TEAD-YAP inh: 4; GPR151 activ: 7.3*; MITF primary: 14; GPR151 confirm: 1; GPR119 ag: 6

Results for O=C(CN1C(=O)C2C3CCC(C3)C2C1=O)Nc1ccc(-n2cnnn2)cc1 (centres undefined) ?
FBW7 act: 0; TEAD-YAP inh: 1; GPR151 activ: 5.1*; MITF primary: 5; GPR151 confirm: 1; GPR119 ag: 6

Results for COc1ccc(OC)c(NC(=O)COc2ccc(Br)cc2C(C)(C)C)c1 ?
FBW7 act: 0; TEAD-YAP inh: 9; GPR151 activ: 5.9*; MITF primary: -2; GPR151 confirm: 1; GPR119 ag: 15

What do the screens show for `CC(C)n1cnc2c(NC3CC3)nc(Nc3ccccn3)nc21`?
FBW7 act: 0; TEAD-YAP inh: 25; GPR151 activ: 0; MITF primary: 3

Results for O=C(Nc1ccc([N+](=O)[O-])cc1Cl)c1cnn2cc(Br)cnc12 ?
FBW7 act: 0; TEAD-YAP inh: 0; GPR151 activ: 7.2*; MITF primary: 3; GPR151 confirm: -1; GPR119 ag: 6

How did CC(=O)CSc1nnc(C)n1-c1ccc(N(C)C)cc1 do in these assays?
FBW7 act: 0; TEAD-YAP inh: -5; GPR151 activ: -1; MITF primary: 8

How did COc1ccc(OC(=O)c2cc3cc([N+](=O)[O-])ccc3oc2=O)cc1 do in these assays?
FBW7 act: 0; TEAD-YAP inh: 2; GPR151 activ: 0; MITF primary: -1

Results for Nc1ccc2nc(/C=C/c3nc4ccc(N)cc4[nH]3)[nH]c2c1 ?
FBW7 act: 0; TEAD-YAP inh: 16; GPR151 activ: 2; MITF primary: 20

How did Cc1cc(C)c(S(=O)(=O)Nc2ccc3oc4c(c3c2)C(=O)CC(C)(C)C4)c(C)c1 do in these assays?
FBW7 act: 0; TEAD-YAP inh: -1; GPR151 activ: 1; MITF primary: 2

What do the screens show for `CCN1CCN(C(C)C(=O)Nc2ncc(C)s2)CC1` (centres undefined)?
FBW7 act: 0; TEAD-YAP inh: 4; GPR151 activ: 7.0*; MITF primary: 16; GPR151 confirm: 1; GPR119 ag: 12

What do the screens show for `O=C(CN1C(=O)/C(=C/c2ccccc2)Sc2ccccc21)NCc1ccc2c(c1)OCO2`?
FBW7 act: 0; TEAD-YAP inh: -1; GPR151 activ: 9.0*; MITF primary: -2; GPR151 confirm: 0; GPR119 ag: -1

What do the screens show for `COc1ccc(-n2ncc3c(Nc4ccc(C)cc4C)ncnc32)cc1`?
FBW7 act: 0; TEAD-YAP inh: -30; GPR151 activ: -1; MITF primary: 6

Results for O=C(Nc1ccc(F)cc1)Nc1nnc(SCc2ccccc2)s1 ?
FBW7 act: 0; TEAD-YAP inh: 7; GPR151 activ: 5.0*; MITF primary: 9; GPR151 confirm: 0; GPR119 ag: 19

How did Cc1ccccc1NC(=S)NCc1cccnc1 do in these assays?
FBW7 act: 0; TEAD-YAP inh: 10; GPR151 activ: 8.3*; MITF primary: 5; GPR151 confirm: 1; GPR119 ag: 2

How did CCOc1ccc(O)c(/C=N/NC(=O)/C(=C\c2cccs2)NC(=O)c2ccccc2)c1 do in these assays?
FBW7 act: 0; TEAD-YAP inh: 8; GPR151 activ: 0; MITF primary: -1

How did CC(C)C[C@H](O)C(=O)N1CCN(c2ccc3[nH]ncc3c2)CC1 do in these assays?
FBW7 act: 0; TEAD-YAP inh: -8; GPR151 activ: 5.0*; MITF primary: 8; GPR151 confirm: 0; GPR119 ag: 13

What do the screens show for `Cc1cc(=O)oc2cc(OC(=O)c3cc4ccccc4oc3=O)ccc12`?
FBW7 act: 1; TEAD-YAP inh: -7; GPR151 activ: -1; MITF primary: 18

Bioassay records from PubChem.
